Screens as filed in PubChem.
HT1080 IDH1KD tx: qHTS for induction of synthetic lethality in tumor cells producing 2HG: qHTS for the HT-1080-IDH1KD cell line. HT-1080 IDH1 knockdown viability, ATP luminescence, 48 h. Potency, µM (highest dose often 46.1 µM), for the others: top-dose activity, negative = toxicity, hits mostly cytotoxic. actives 2% (n = 360,000);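 note: potency is the fitted concentration of half-maximal effect; 0% = DMSO wells and -100% = cell-free medium wells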
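CellTiter-Glo luminescence after 48 h compound exposure at 37 degrees C of IDH1-knockdown HT-1080 cells in 5% FBS RPMI. %Activity scaled between DMSO wells and cell-free media wells, with curves fitted and assigned curve classes.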
DT40 TDP1 CPT: qHTS for Inhibitors of human tyrosyl-DNA phosphodiesterase 1 (TDP1): qHTS in cells in presence of CPT | chicken DT40 Tdp1-/-;hTDP1 cells + 20 nM CPT, ATP luminescence, 48 h | Potency, µM (titrated, usually from 46.2 µM), for the others: at the highest dose activity change, negative = growth inhibition, most hits filed as inhibitors | actives 12% (n = 420,000); note: potency is the fitted concentration of half-maximal effect; nearly all actives have a fitted effect of over 55% in size
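Chicken DT40 Tdp1-/- cells complemented with human TDP1, 400 cells/well, exposed to compounds plus 20 nM camptothecin for at least 48 h at 37 C; viability read as ATP content by CellTiter-Glo luminescence.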
HT1080NT lethal: qHTS for induction of synthetic lethality in tumor cells producing 2HG: qHTS for the HT-1080-NT fibrosarcoma cell line | HT-1080-NT fibrosarcoma viability, CellTiter-Glo ATP luminescence, 48 h | Potency, µM (series often up to 46.1 µM), for the others: top-dose activity, negative = less viability, actives largely listed as cytotoxic | actives 1.6% (n = 360,000) | AID 686970, 2013;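 note: NT is the 2HG producing partner of a matched IDH1 knockdown line; potency is the fitted concentration of half-maximal effect; 0% = DMSO-treated cells and -100% = media-only wells without cells; nearly all actives have a fitted effect of over 55% in size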
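HT-1080-NT; 750 cells/well; 5% FBS RPMI; 48 h compound, 37 degrees C; CellTiter-Glo luminescence; curve fitting and curve-class assignment.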
IL-1B inflam inh: qHTS for Inhibitors of Inflammasome Signaling: IL-1-beta AlphaLISA Primary Screen; THP-1 LPS/ATP IL-1B secretion, AlphaLISA, 16 h; hits give low values; activity change, % at 57.5 µM; actives 4.7% (n = 360,000); in the data active = activity change below about -50%; inconclusive = mostly about -30% to -49%
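Secreted IL-1B measured by AlphaLISA bead assay after 16 h compound exposure of THP-1 cells; compounds (final up to 57.5 uM) added 1 h before LPS (250 ng/mL) and ATP (1.25 mM) stimulation; lower signal means less secretion.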
DT40 TDP1 no CPT: qHTS for Inhibitors of human tyrosyl-DNA phosphodiesterase 1 (TDP1): qHTS in cells in absence of CPT; Potency, µM (series often up to 46.2 µM), for the others: at the highest dose activity change, negative = growth inhibition, most hits filed as inhibitors; DT40 Tdp1-/- hTDP1 cells, no CPT, ATP luminescence, 48 h; actives 15% (n = 420,000); note: potency is the fitted concentration of half-maximal effect; nearly all actives have a fitted effect of over 55% in size
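Camptothecin absent (DMSO only). Human TDP1-complemented DT40 knockout cells, 400 cells/well, 37 °C for minimum 48 hr; ATP measured via CellTiter-Glo, 30 min dark incubation, luminescence.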
* hit, by the source's call; ? = inconclusive; . = not tested or not shown. A selection: hits, their analogues and other compounds. The true share with any hit is near 19%. Unless noted, calls come from the whole dose curve; as a rule, active = well fitted curve in the direction sought with a large enough effect; inconclusive = small, poorly fitted or top-dose-only effect, or another doubt; inactive = no such curve, though single readings can be large; an effect the other way counts as inactive or inconclusive. Unless noted, % is set by controls: 0 for no effect and ±100 for the full control effect.

SMILES	HT1080 IDH1KD tx	DT40 TDP1 CPT	HT1080NT lethal	IL-1B inflam inh	DT40 TDP1 no CPT
O=C(O)c1ccc(CN2C[C@@H](CO)O[C@@H](n3cnc4c(NCc5ccco5)ncnc43)C2)cc1	10.7%	9.1%	14.8%	23.3	3.4%
O=C(CCCOc1ccccc1)Nc1cccnc1	9.0%	-2.2%	16.4%	5.0	-14.1%
O=C(Nc1ccc(-c2nc3ccccc3[nH]2)cc1)c1cccc(N2C(=O)CCC2=O)c1	2.5%	?	-0.2%	21.0	11.6µM*
CCN(CCn1cccn1)C(=O)c1cc(COc2ccccc2SC)on1	-11.2%	?	8.0%	-8.6	?
CCC(=O)Nc1ccc(-c2csc(NNC(C)=O)n2)cc1	1.4%	-0.1%	12.8%	1.4	1.3%
CCN1CCN(C(=O)c2ccc3c(c2)N(Cc2cc(C)ccc2C)C(=O)c2ccccc2S3(=O)=O)CC1	.	-2.7%	.	.	-26.9%
Cc1ccc2c(c1)C1CN(C)CCC1N2S(=O)(=O)c1ccccc1F (stereo not drawn)	-5.5%	4.3%	-11.6%	-50.7*	17.6%
COc1ccc(-c2oc3ccccc3c2C(=O)OCc2ccccc2)cc1	3.7%	-6.5%	-0.7%	21.6	-1.7%
Cc1ccc(NC2=NC3(CCCCC3)N=C(N)N2)c(C)c1	11.2µM*	23.1µM*	?	?	?
CCN1C(=O)C(CC(=O)Nc2ccc(F)cc2)N(Cc2ccc3c(c2)OCO3)C1=S (stereo not drawn)	-28.1%	?	?	-59.7*	?
CCCC(=O)NC(c1ccc(Cl)cc1)c1ccc2cccnc2c1O (stereo not drawn)	?	4.11µM*	?	108.3	4.11µM*
O=C(C1CCCN(S(=O)(=O)c2cccc3nonc23)C1)N1CCC(Cc2ccccc2)CC1 (stereo not drawn)	-21.7%	20.6µM*	-23.7%	?	18.4µM*
Cc1ccc(NC(=O)C2CCCN(c3nnc(C)c4c(C)n(-c5ccccc5)nc34)C2)c(Cl)c1 (stereo not drawn)	.	4.11µM*	.	.	3.26µM*
CC(C)COc1ccc(CNC(=S)Nc2ccccc2)cc1Cl	?	?	-22.3%	?	25.9µM*
COc1cc(/C=C/c2ccc3cccc(O)c3n2)ccc1O	?	?	-29.6%	?	16.4µM*
CCOC(=O)N1CCN(S(=O)(=O)N2CCCC(C(=O)NCc3ccccc3OCC)C2)CC1 (stereo not drawn)	-2.6%	?	-8.0%	18.4	?
O=C(NCc1ccccc1)c1c[nH]c2ccc(S(=O)(=O)Nc3ccc4c(c3)OCCO4)cc2c1=O	-26.4%	-24.2%	-27.3%	-3.6	-28.8%
Cc1ccccc1C(=O)N=c1sccn1C	-4.2%	-1.4%	-0.8%	-0.3	3.26µM*
COc1ccc(CN2CCNC(=O)C2CC(=O)N(C)Cc2nc(C)cs2)c(OC)c1 (stereo not drawn)	0.6%	0.9%	0.2%	0.0	8.9%
Cc1cccc(NC(=O)c2nc(-c3ccccc3)n(-c3ccccc3)n2)c1C	-10.3%	-24.6%	-12.0%	?	?
CC1CCN(c2ccc3c(c2)S(=O)(=O)c2cccc(C(=O)NCc4ccc(F)cc4)c2C3=O)CC1	-8.0%	?	-18.4%	50.1	?
Cc1nc2cnc(N3CCN(C)CC3)nc2n(C)c1=O	.	6.6%	.	.	4.0%
CCOc1cc(/C=C(\C#N)C(=O)NCc2cccnc2)ccc1O	6.5%	-2.9%	3.4%	-0.8	-14.2%
O=C(Nc1ccccc1-c1nc2ccccc2[nH]1)c1ccc(S(=O)(=O)N2CCCCC2)cc1	4.6%	-23.0%	16.7%	-10.1	-25.8%
Cc1noc(C)c1-c1ccc(C(=O)NCCC(F)(F)F)c2occc12	8.0%	14.6µM*	11.3%	1.9	?
SMILES	HT1080 IDH1KD tx	DT40 TDP1 CPT	HT1080NT lethal	IL-1B inflam inh	DT40 TDP1 no CPT
CCc1ccc(-n2c(C)cc(/C=N/NC(=O)OC)c2C)cc1	-1.0%	?	-11.9%	-0.1	25.9µM*
COc1ccc2c(c1)c(C(=O)OCCN(C)C)c(C)n2C	-2.2%	-13.6%	-9.6%	-69.3*	?
O=C1C(Cc2ccccc2)Nc2ncnc(N3CCOCC3)c2N1Cc1ccc(Br)cc1 (stereo not drawn)	2.5%	?	2.0%	-9.2	?
COc1ccc(OC)c(/C=C/C(=O)N(C)CC(=O)Nc2ccc(C)cc2)c1	-2.4%	6.51µM*	6.7%	-4.2	10.3µM*
Cn1ccc2c(OCC(=O)NCc3ccccc3Cl)cccc2c1=O	.	?	.	.	18.4µM*
COc1ccc2c(CN(Cc3ccccc3)Cc3ccccc3)cc(=O)oc2c1	-17.0%	16.4µM*	-18.7%	24.7	?
COc1cccc(N2CC(NS(=O)(=O)c3cccnc3)CC2=O)c1 (stereo not drawn)	10.5%	-14.5%	-0.3%	8.7	-29.2%
COc1ccc(C(=O)C[C@@H]2OC[C@H](C(C)C)N2S(=O)(=O)c2ccc(C)cc2)cc1OC	-8.4%	?	0.0%	-12.0	?
COc1ccc(-c2cc3nc(C)c(CCC(=O)N4CCN(c5ccccc5)CC4)c(C)n3n2)c(OC)c1	.	18.9%	.	.	-3.5%
Cc1ccc(-c2cccc(C3CC=CC4C3C(=O)N(Cc3ccccc3)C4c3ccc4ccccc4c3)c2)cc1 (stereo not drawn)	-2.3%	18.4µM*	-0.7%	44.8	13µM*
Cc1cc(C(=O)Cn2ncc(Cl)c(Cl)c2=O)c(C)n1CC(F)(F)F	5.8µM*	4.61µM*	8.2µM*	-99.0*	3.66µM*
COc1ccc(S(=O)(=O)NN(C)C)cc1N(C)S(=O)(=O)c1ccc(Cl)cc1	-2.1%	3.7%	7.9%	13.9	12.0%
CCN(CC)CCCNC(=O)CNC(=O)c1nn(-c2ccc(OC)cc2OC)c(=O)c2ccccc12	12.9%	-15.4%	1.1%	-25.2	12.5%
Cc1ccc(O)c(C(=O)CC(=O)c2ccc(Cl)cc2)c1	?	7.31µM*	?	0.0	5.8µM*
CC(=O)c1ccc(OCC(=O)N2CCCCC2)cc1	.	2.9%	.	.	4.7%
O=C(O)c1cc(S(=O)(=O)Nc2ccc(N3CCCCC3)cc2)ccc1Cl	6.9%	1.7%	13.8%	2.9	-3.1%
CNC(=S)N1N=C(c2ccccc2)CC1c1ccccc1Cl (stereo not drawn)	13.9%	?	-2.0%	26.6	?
Cc1ccc(NC(=O)C2CCN(c3nnc(C)c4c(C)n(-c5ccccc5)nc34)CC2)c(Cl)c1	.	13µM*	.	.	?
Cc1ccc(C)c2c1CCCC2=O	0.9%	7.0%	-0.8%	-11.8	-17.8%
